Records with an inconclusive call do not appear. Activity calls are given as the source filed them. Unless noted, calls follow the shape of the dose curve; as a rule, active = well fitted curve in the direction sought with a large enough effect; inconclusive = small, poorly fitted or top-dose-only effect, or another doubt; inactive = no such curve, though single readings can be large; an effect the other way counts as inactive or inconclusive.
Columns and labels:
[1] = Cell Viability - BJ (AID 421; calls by dose curve;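 also: potency is read from the fitted curve at half-maximal effect; cells exposed to compound for 40 hours at 37 °C before readout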); settings: BJ fibroblast viability, qHTS
Procedure, shortened: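 Cytotoxicity in human BJ foreskin fibroblasts is scored as loss of cellular ATP after a 40-hour exposure, measured by luciferase luminescence. Controls are DMSO and 100 uM tamoxifen.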

[2] = Cell Viability - Jurkat (AID 426;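 active = dose-dependent loss of cell ATP signal giving a full or clear fitted curve, ranked by lower potency value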; also: potency is read from the fitted curve at half-maximal effect); settings: qHTS
Procedure, shortened: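 Luminescent ATP read-out (CellTiter-Glo, 20 min at room temperature) after 40 hr compound exposure at 37 °C of Jurkat E6-1 cells, 5000/well. Decreased ATP taken as cytotoxicity; AC50 from standard Hill equation.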

[3] = Cell Viability - Hek293 (AID 427;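 active = compounds whose dose-response curve shows a full or clear partial loss of cell viability, called from curve shape rather than a numeric limit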;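 also: potency is read from the fitted curve at half-maximal effect; cells exposed to compound for 40 hours at 37 °C before reading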); settings: qHTS
Procedure, shortened: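 qHTS, human embryonic kidney (adenovirus-transformed) cells; 40 hr cpd, 37 °C; CellTiter-Glo ATP luminescence. Norm: DMSO = 0, 100 uM tamoxifen = 100% inhibition. Hill-fit AC50.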

[4] = Cell Viability - HepG2 (AID 433; calls by dose curve;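 also: potency is read from the fitted curve at half-maximal effect; potency for ATP loss meaning cytotoxicity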); settings: qHTS
Procedure, shortened: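 HepG2 cells, 1500 per well, treated 40 hr at 37 °C in complete medium; viability from intracellular ATP by CellTiter-Glo luminescence. Normalized to DMSO and 100 uM tamoxifen; AC50 from Hill fit of qHTS concentration-response.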

[5] = Cell Viability - MRC5 (AID 434; calls by dose curve;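 also: potency is read from the fitted curve at half-maximal effect; potency reflects cytotoxicity seen as loss of intracellular ATP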); settings: MRC5 lung fibroblast viability, qHTS
Procedure, shortened: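 AC50 values come from Hill-equation fits of intracellular ATP loss, measured by CellTiter-Glo luminescence. Normal lung fibroblasts (MRC5) had 40 hr compound treatment at 37 C, normalized between DMSO and 100 uM tamoxifen.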

[6] = biological target: Mitogen-activated protein kinase 10 (Mus musculus) (UniProt Q61831); assay: JNK3 AlphaScreen Assay (AID 530; active = well fitted curve in either direction with a large enough effect, not every such curve was filed as active;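 also: kinase came from lysate of stimulated human HepG2 cells; signal reports phosphorylation of biotinylated GST-cJun 1-79 at Ser73 with 10 µM ATP; % is scaled to controls: 0 for no effect and ±100 for the full control effect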); settings: JNK3 lysate, c-Jun phosphorylation; series mostly up to 57.1 µM
Procedure, shortened: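 Kinase buffer: 20 mM Tris-HCl pH 7.6, 10 mM MgCl2, 1 mM DTT, 0.1 mM Na3VO4, 0.01% Tween-20; ATP 10 uM. Substrate biotin-GST-cJun(1-79), enzyme from activated HepG2 lysates. Detection by Ser73 phospho-antibody AlphaScreen.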

[7] = Cell Viability - N2a (AID 540); settings: N2a mouse neuroblastoma cell viability; activity change, negative = cytotoxicity: at 92.2 µM (top of the series);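 also: plate controls were DMSO alone for no effect and tamoxifen control for full effect; nearly all actives have a fitted effect of over 45% in size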
Procedure, shortened: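 N2a mouse neuroblastoma, 1500 cells/well, 5 hr settle; compound 40 hr, 37 °C; CellTiter-Glo 20 min RT; luminescence; Hill-fit AC50.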

[8] = Cell Viability - NIH 3T3 (AID 541); settings: NIH 3T3 cell viability, qHTS; activity change, negative = cytotoxicity: at 92.2 µM (top of the series);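 also: plate controls were DMSO alone for no effect and tamoxifen positive control for full effect; nearly all actives have a fitted effect of over 25% in size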
Procedure, shortened: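 qHTS format; 40 hr compound exposure, 37 °C; CellTiter-Glo luminescence (cellular ATP) read-out after 20 min at RT. Decrease in ATP = cytotoxicity; AC50 from standard Hill fit.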

[9] = Cell Viability - HUV-EC-C (AID 542); settings: HUV-EC-C endothelial cell viability, qHTS; series mostly up to 92.2 µM; also: % is scaled to controls: 0 for no effect and ±100 for the full control effect; nearly all actives have a fitted effect of over 35% in size
Procedure, shortened: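 Luminescent ATP read-out (CellTiter-Glo, 20 min room temperature) after 40 hr compound treatment of HUV-EC-C cells at 37 °C. Concentration-response data fitted with the standard Hill equation to give AC50; tamoxifen and doxorubicin served as positive controls.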

[10] = Cell Viability - SH-SY5Y (AID 544); settings: SH-SY5Y neuroblastoma cell viability; viability change, negative = cytotoxic: at 92.2 µM (top of the series); also: nearly all actives have a fitted effect of over 55% in size
Procedure, shortened: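 SH-SY5Y, 1500 cells/well, 5 hr pre-incubation 37 °C; cpd 40 hr 37 °C; CellTiter-Glo 20 min RT; luminescence (ATP) read. qHTS concentration-response, Hill fit → AC50. Tamoxifen, doxorubicin as positive controls.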

[11] = Cell Viability - Renal Proximal Tubule (AID 545); settings: renal proximal tubule cells viability, primary cells of rat origin; series mostly up to 91.7 µM; also: nearly all actives have a fitted effect of over 40% in size
Procedure, shortened: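 Rat renal proximal tubule primary cells, 1000/well, exposed to compounds for 40 hr at 37 °C in complete medium; cellular ATP read by CellTiter-Glo luminescence. AC50 from concentration-response fitted with standard Hill equation.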

[12] = Cell Viability - Mesenchymal (AID 546); settings: mesenchymal cells viability, qHTS; series mostly up to 91.7 µM;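 also: cells exposed to compound for 40 hours before reading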
Procedure, shortened: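 CellTiter-Glo luminescence (intracellular ATP, 20 min room temperature) after 40 hr compound exposure at 37 °C of 1000 glomerulus-derived human kidney mesenchymal cells/well; AC50 values obtained by fitting qHTS concentration-response data to the Hill equation.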

[13] = Cellular Toxicity (caspase-3) HepG2 (AID 654); settings: HepG2 caspase-3 activation, luminescence; series mostly up to 92.2 µM;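 also: cells exposed to compound for 16 hours before reading; 0% = DMSO alone and 100% = caspase signal from 100 µM tamoxifen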
Procedure, shortened: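 Luminescent Caspase-Glo 3/7 readout after 16 hr compound exposure of human hepatocellular carcinoma HepG2 cells at 37 °C; qHTS concentration-response, normalized DMSO = 0%, 100 uM tamoxifen = 100%; AC50 by standard Hill equation.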

[14] = Cellular Toxicity (caspase-3) Jurkat (AID 655); settings: Jurkat caspase-3 activation, luminescence; caspase-3 activation: at 92.2 µM (top of the series), DMSO = 0%, tamoxifen = 100%;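 also: cells exposed to compound for 16 h at 37 °C before reading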
Procedure, shortened: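 Jurkat cells (5000/well) in complete medium exposed 16 h at 37 C; caspase-3/7 activity read by Caspase-Glo luminescence after 20 min at room temperature. Normalized to DMSO and 100 uM tamoxifen; AC50 from Hill fits.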

[15] = Cellular Toxicity (caspase-3) HUV-EC-C (AID 656); settings: HUV-EC-C cells, caspase-3 activation (apoptosis), vehicle = 0, 100 µM tamoxifen = 100%; series mostly up to 92.2 µM
Procedure, shortened: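 HUV-EC-C cells (1000/well) in complete medium, compound-treated 16 h at 37 °C; caspase-3/7 activity read by Caspase-Glo 3/7 luminescence. Normalized to DMSO (basal) and 100 uM tamoxifen (100%); AC50 from Hill-equation concentration-response fits.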

[16] = Cellular Toxicity (caspase-3) SHSY5Y (AID 657); settings: SH-SY5Y caspase-3 activation, DMSO zero, 10 µM staurosporine = 100%; series mostly up to 91.7 µM
Procedure, shortened: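 SH-SY5Y human neuroblastoma cells, 1500/well, exposed to compound for 16 hours at 37 °C in complete medium. Caspase-3/7 activity read by Caspase-Glo luminescence after 1 hr at room temperature, normalized to DMSO and 10 uM staurosporine; AC50 from Hill fit.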

[17] = Cellular Toxicity (caspase-3) BJ (AID 658); settings: BJ fibroblasts, luminescence, normalized: DMSO 0%, staurosporine 100%; series mostly up to 91.7 µM
Procedure, shortened: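 Caspase-Glo 3/7 luminescence, read 1 hr after reagent at room temperature, in normal BJ fibroblasts exposed 16 hours at 37 °C. AC50 values from Hill-equation concentration-response, scaled between DMSO basal and 10 uM staurosporine as 100%.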

[18] = Cellular Toxicity (caspase-3) MRC-5 (AID 659); settings: MRC-5 cells, luminescence, normalized: DMSO 0%, 10 µM staurosporine 100%; series mostly up to 91.7 µM
Procedure, shortened: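 Luminescent Caspase-Glo 3/7 read-out (1 h, room temperature) after a 16 h, 37 °C compound exposure of MRC-5 lung fibroblasts at 1500 cells/well. Concentration-response AC50 from Hill equation; 0% DMSO, 100% 10 uM staurosporine.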

[19] = Cell Viability - H-4-II-E (AID 543); settings: H-4-II-E rat hepatoma viability; series mostly up to 92.2 µM; also: % is scaled to controls: 0 for no effect and ±100 for the full control effect; nearly all actives have a fitted effect of over 35% in size
Procedure, shortened: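 qHTS, rat hepatoma H-4-II-E, 1500 cells/well; 40 hr compound exposure, 37 °C; CellTiter-Glo ATP luminescence after 20 min RT; AC50 by standard Hill fit.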

[20] = Cell Viability - SK-N-SH (AID 435; calls by dose curve; also: potency is read from the fitted curve at half-maximal effect); settings: SK-N-SH neuroblastoma cell viability qHTS
Procedure, shortened: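 SK-N-SH neuroblastoma cells (1500/well) treated 40 h at 37 °C in complete medium; viability read as cellular ATP by CellTiter-Glo luminescence. Normalized to DMSO and 100 uM tamoxifen; AC50 from Hill fits of qHTS concentration-response.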

CC(C)=C1CCC(C)CC1=O (stereo not given)
inactive: Potency [1] > 92 µM | Potency [2] > 92 µM | Potency [3] > 92 µM | Potency [4] > 92 µM | Potency [5] > 92 µM | outcome [6] | activity change, negative = cytotoxicity [7] -3.2% | Potency [8] | Potency [9] | Potency [10] | Potency [11] | Potency [12] | Potency [13] | caspase-3 activation [14] -1.31% | outcome [15] | outcome [16] | outcome [17] | outcome [18]

OC(CCl)CCl
inactive: Potency [1] > 92 µM | Potency [2] > 92 µM | Potency [3] > 92 µM | Potency [4] > 92 µM | Potency [5] > 92 µM | outcome [6] | activity change, negative = cytotoxicity [7] -4.88% | Potency [8] | Potency [9] | Potency [19] | Potency [10] | Potency [12] | Potency [13] | caspase-3 activation [14] 0.028% | outcome [15] | outcome [17] | outcome [18]

CC(=O)OCCC(C)C
inactive: Potency [1] > 92 µM | Potency [2] > 92 µM | Potency [3] > 92 µM | Potency [4] > 92 µM | Potency [5] > 92 µM | outcome [6] | activity change, negative = cytotoxicity [7] -1.72% | Potency [8] | Potency [9] | Potency [19] | Potency [10] | Potency [11] | Potency [12] | Potency [13] | caspase-3 activation [14] 0.836% | outcome [16] | outcome [17]

O=C(O)c1ccccc1[N+](=O)[O-]
inactive: Potency [1] > 92 µM | Potency [2] > 92 µM | Potency [3] > 92 µM | Potency [4] > 92 µM | Potency [5] > 92 µM | outcome [6] | activity change, negative = cytotoxicity [7] 4.07% | Potency [8] | Potency [9] | Potency [19] | Potency [10] | Potency [11] | Potency [13] | caspase-3 activation [14] -0.644% | outcome [15] | outcome [16] | outcome [17] | outcome [18]

Nc1cc(Cl)c(N)c(Cl)c1
inactive: Potency [1] > 92 µM | Potency [2] > 92 µM | Potency [3] > 92 µM | Potency [4] > 92 µM | Potency [5] > 92 µM | Potency [20] > 92 µM | activity change, negative = cytotoxicity [7] -5.31% | Potency [8] | Potency [9] | Potency [19] | Potency [11] | Potency [12] | Potency [13] | caspase-3 activation [14] 3.71% | outcome [16] | outcome [17] | outcome [18]

O=C(O)CNC(=O)c1ccc(CO)o1
inactive: Potency [1] > 92 µM | Potency [2] > 92 µM | Potency [3] > 92 µM | Potency [4] > 92 µM | Potency [5] > 92 µM | outcome [6] | activity change, negative = cytotoxicity [7] -13.4% | Potency [8] | Potency [9] | Potency [10] | Potency [12] | Potency [13] | caspase-3 activation [14] -2.47% | outcome [15] | outcome [17] | outcome [18]

CN(C)c1cccc(O)c1
inactive: Potency [1] > 92 µM | Potency [2] > 92 µM | Potency [3] > 92 µM | Potency [4] > 92 µM | outcome [6] | activity change, negative = cytotoxicity [7] -1.51% | Potency [8] | Potency [9] | Potency [10] | Potency [11] | Potency [12] | Potency [13] | caspase-3 activation [14] -0.572% | outcome [15] | outcome [16] | outcome [17] | outcome [18]
